The list is not random: actives were taken first. Their share in the collection is about 3.5%.
mHTT CaM bind: inhibitors of human mutant huntingtin-calmodulin interaction | P42858 | AlphaScreen His-mHTT/GST-CaM binding, luminescence | inhibition, % at 15 µM | actives 3.6% (n = 190,000)
Target sequence (P42858 whole entry, looked up, change not shown): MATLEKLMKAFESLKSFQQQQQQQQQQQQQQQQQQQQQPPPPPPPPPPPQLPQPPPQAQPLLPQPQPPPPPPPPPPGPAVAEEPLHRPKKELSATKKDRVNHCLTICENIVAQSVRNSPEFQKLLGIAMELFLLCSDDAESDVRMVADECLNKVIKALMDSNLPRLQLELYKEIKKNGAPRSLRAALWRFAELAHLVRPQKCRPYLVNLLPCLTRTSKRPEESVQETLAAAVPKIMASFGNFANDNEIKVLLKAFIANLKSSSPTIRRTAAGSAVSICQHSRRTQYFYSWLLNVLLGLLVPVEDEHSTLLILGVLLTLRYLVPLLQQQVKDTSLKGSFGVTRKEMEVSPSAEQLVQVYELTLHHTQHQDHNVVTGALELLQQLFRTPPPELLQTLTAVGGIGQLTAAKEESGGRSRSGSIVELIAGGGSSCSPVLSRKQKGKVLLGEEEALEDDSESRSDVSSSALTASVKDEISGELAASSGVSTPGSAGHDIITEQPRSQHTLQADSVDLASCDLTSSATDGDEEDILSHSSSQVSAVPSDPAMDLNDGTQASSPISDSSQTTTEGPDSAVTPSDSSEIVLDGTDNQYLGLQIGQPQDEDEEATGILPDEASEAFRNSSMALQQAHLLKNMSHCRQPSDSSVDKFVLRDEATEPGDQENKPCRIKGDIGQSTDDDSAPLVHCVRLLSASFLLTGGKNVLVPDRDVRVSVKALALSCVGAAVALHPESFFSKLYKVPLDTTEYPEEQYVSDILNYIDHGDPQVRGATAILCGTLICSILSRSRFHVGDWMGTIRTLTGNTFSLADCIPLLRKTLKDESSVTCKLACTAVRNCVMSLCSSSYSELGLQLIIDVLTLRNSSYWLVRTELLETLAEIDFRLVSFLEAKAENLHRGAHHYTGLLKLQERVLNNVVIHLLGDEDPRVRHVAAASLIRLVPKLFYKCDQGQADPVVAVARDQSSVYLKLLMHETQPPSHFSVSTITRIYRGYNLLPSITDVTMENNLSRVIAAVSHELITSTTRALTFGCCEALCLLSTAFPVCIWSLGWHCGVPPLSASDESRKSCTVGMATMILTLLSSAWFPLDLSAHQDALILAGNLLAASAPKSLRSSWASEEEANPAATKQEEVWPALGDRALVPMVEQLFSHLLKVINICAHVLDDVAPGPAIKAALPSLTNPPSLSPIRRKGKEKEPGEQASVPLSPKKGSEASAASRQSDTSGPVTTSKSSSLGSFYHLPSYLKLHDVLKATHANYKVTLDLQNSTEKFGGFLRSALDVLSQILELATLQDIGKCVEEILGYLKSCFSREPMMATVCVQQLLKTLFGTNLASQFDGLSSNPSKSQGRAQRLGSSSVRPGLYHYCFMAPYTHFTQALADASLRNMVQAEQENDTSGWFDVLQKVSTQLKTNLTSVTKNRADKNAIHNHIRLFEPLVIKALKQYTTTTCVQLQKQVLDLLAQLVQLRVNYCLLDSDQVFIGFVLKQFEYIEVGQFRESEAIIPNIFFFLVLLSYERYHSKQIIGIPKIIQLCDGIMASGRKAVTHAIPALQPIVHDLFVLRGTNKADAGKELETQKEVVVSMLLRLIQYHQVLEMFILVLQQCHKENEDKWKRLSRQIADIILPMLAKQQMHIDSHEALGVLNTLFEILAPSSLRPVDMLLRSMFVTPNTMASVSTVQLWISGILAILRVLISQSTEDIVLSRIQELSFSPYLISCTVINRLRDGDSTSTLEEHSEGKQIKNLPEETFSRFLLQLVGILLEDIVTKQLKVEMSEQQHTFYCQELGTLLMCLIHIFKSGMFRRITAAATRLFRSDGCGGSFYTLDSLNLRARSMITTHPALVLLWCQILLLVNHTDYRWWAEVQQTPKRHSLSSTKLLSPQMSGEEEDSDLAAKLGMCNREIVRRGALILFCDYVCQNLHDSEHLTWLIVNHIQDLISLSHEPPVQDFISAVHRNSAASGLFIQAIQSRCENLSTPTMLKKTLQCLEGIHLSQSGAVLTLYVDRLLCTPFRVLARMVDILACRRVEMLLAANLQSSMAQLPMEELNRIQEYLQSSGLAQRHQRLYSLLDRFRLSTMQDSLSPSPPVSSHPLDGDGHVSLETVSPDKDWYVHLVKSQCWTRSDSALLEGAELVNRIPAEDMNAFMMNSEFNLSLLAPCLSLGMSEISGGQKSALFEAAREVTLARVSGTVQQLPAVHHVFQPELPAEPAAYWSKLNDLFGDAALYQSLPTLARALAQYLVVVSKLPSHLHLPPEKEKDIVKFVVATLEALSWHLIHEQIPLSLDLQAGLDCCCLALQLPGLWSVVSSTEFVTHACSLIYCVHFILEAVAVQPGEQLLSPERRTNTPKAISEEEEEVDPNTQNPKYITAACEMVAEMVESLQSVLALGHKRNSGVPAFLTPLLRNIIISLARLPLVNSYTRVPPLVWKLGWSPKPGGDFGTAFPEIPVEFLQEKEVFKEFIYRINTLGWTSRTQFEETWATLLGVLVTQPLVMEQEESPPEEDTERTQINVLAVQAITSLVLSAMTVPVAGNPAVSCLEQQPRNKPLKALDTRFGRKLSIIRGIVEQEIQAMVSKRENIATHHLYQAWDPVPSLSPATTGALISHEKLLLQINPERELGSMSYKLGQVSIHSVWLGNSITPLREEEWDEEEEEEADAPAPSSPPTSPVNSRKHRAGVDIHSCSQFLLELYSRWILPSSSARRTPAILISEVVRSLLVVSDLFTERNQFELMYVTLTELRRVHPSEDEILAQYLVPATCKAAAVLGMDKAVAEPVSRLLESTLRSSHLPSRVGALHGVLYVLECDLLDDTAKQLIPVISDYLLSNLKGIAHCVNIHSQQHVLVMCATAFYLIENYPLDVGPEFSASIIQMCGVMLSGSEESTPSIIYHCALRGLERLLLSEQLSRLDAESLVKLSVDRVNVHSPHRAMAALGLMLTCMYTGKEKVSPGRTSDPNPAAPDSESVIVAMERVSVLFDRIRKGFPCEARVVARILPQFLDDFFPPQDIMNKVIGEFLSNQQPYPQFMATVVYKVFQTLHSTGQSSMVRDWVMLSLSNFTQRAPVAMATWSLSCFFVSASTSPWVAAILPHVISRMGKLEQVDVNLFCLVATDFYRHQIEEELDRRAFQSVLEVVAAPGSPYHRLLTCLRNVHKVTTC
Pf apPOL inh: Pf-apPOL DNA polymerase inhibition; AID 1794808; inhibition, % at 10 µM; actives 0.25% (n = 210,000); Recombinant Pf-apPOL, molecular beacon fluorescence, 1.5 h
Numbers stand for hits; 0 = inactive; - = no result given; ! = repeats disagree. Rule as the data show it: active = inhibition above about 50%; inactive = the rest.

SMILES	mHTT CaM bind	Pf apPOL inh
O=C(c1cccs1)N1CCCC(c2ccnc(Nc3ccccc3F)n2)C1 (centres undefined)	0	0
COc1ccccc1OCCOc1ccc(C)cc1Br	0	0
O=C(Nc1ccc(F)cc1)c1cnc(-c2ccc(F)cc2)nc1-c1ccncc1	0	88
O=C(NCc1cccc(C(F)(F)F)c1)C1CCN(c2cncnc2N2CCCC2)CC1	63	0
COc1ccc(OC)c(NC(=O)C2CN(S(=O)(=O)C3CC3)CC23CCCCC3)c1 (centres undefined)	0	0
O=C(CCC1CCCC1)N1CCC(Nc2cccnc2)C1 (centres undefined)	0	67
Cc1ccc(C2CC(c3ccccc3Cl)=NN2C(=O)CN(C)C(=O)C2CC2)cc1 (centres undefined)	88.2	0
CN1CCN(CC(O)COc2ccc(C34CC5CC(CC(C5)C3)C4)cc2)CC1 (centres undefined)	95.5	0
CC(C)C(=O)Nc1ccccc1N1CCCN(Cc2ccc(F)cc2)C1=O	0	0
CCc1cccc(NC(=O)CN2CCC(c3nc(-c4ccncc4)no3)CC2)c1	0	0
CC(C)C1C(=O)N(Cc2cn(Cc3ccco3)nn2)CCS(=O)(=O)N1Cc1ccc(-c2cccc(N(C)C)c2)cc1 (centres undefined)	65	0
CCCc1c(C(=O)N2CCN(C)CC2)cnn1-c1cccc(Cl)c1	0	0
O=C(CSc1cn(Cc2ccccc2Cl)c2ccccc12)N1CCOCC1	0	0
CCOCC(=O)N1CCc2c(c(-c3nc(-c4ccccc4)no3)nn2C)C1	0	0
O=C(c1ccccc1CN1C(=O)C2CCCN2C(=O)c2ccccc21)N1CCCCCC1 (centres undefined)	0	0
CC(C)C(=O)N1CC(C(=O)NCc2cccnc2)C(c2cccc(F)c2)C1 (centres undefined)	0	0
CC1(C)N=c2ccc([N+](=O)[O-])cc2=N1	-	64
CCCCNC(=O)C1CCN(c2ncnc3c2nc2n3CCCCC2)CC1	0	0
COc1ccc(CCNC(=O)CC2CCN(C(=O)C3CCCCC3)CC2)c(OC)c1	0	0
CC(C)c1cc(C2CCCN2C(=O)c2cc(-c3cccc(Cl)c3)on2)on1 (centres undefined)	0	0
COC(=O)c1ccccc1NC(=O)c1c(C)cc(C)cc1C	0	0
Cc1ccc2oc(-c3cc(NC(=O)c4ccccc4C)ccc3O)nc2c1	0	0
Cc1[nH]n(-c2ccccc2)c(=O)c1C1=c2cc(Br)ccc2=NC1=O	0	0
COc1ccc(-c2cc(C(F)(F)F)n3nc(C(=O)N(C)CCC#N)cc3n2)cc1OC	0	0
CCOc1ccc2c(C)nc(N=C(N)NC(=O)CC)nc2c1	0	0
SMILES	mHTT CaM bind	Pf apPOL inh
CCn1c(=O)c(N2CCC(NC(=O)NCCc3ccccc3)CC2)nc2ccccc21	0	0
O=C(Nc1nnc(-c2ccco2)o1)c1c[nH]c2ccccc12	72	0
Cc1cccc(NC(c2ccccc2F)c2ccc3ccc(C)nc3c2O)n1 (centres undefined)	71	0
O=C(CN1C(=O)C(c2ccccc2)=NC12CCCC2)Nc1cccc(Cl)c1	74	0
CCCCN(CC)S(=O)(=O)c1cc(Br)cc2c1N(C(C)=O)CC2	0	0
COCCc1nc(C2CCCN(Cc3ccccn3)C2)n[nH]1 (centres undefined)	89.0	0
Cc1ccc(-n2[nH]c3c(cnc4ccc(C(=O)NC(C)C)cc43)c2=O)cc1	0	0
COc1ccccc1C1=NOC(C(=O)NCc2ccco2)C1 (centres undefined)	0	0
COc1cc(OC)c2c(-c3ccccc3)cc(=O)oc2c1C(CC(=O)N1CCCC1)c1ccc2c(c1)OCO2 (centres undefined)	69	0
COCCN1C(=O)c2ccccc2C(C(=O)N(C)C2CCCCC2)C1c1ccc(F)cc1 (centres undefined)	0	0
Cc1ccc2[nH]cc(CCN3CC(C(=O)Nc4ccc(Cl)cc4)CC3=O)c2c1 (centres undefined)	0	0
NS(=O)(=O)c1ccc2oc3ccccc3c2c1	0	-
O=C(NCC1(c2ccc(F)cc2)CC1)c1ccc(F)c(F)c1	0	0
CC1=C(C#N)C(=O)NC(=O)/C1=C\c1ccc(-c2ccc(Cl)cc2Cl)o1	71!	0
O=C(CSCc1ccc(F)cc1)N1CCC2(CC1)Nc1cc(F)ccc1-n1cccc12	100	0
COc1ccc(-c2c(C)c3ccc(OC(=O)C4CC4)cc3oc2=O)cc1	0	0
CCOc1ccc(CNS(=O)(=O)c2ccc3[nH]c4c(c3c2)CCCC4)cc1OC	59	0
CCN(CC)C(=O)N1CC2CC(NS(=O)(=O)c3ccccc3)C1C2 (centres undefined)	0	0
Oc1ccc(Nc2nc(-c3ccccc3)cs2)cc1	79.1	0
O=C(NCCCn1ccnc1)c1ccc(C(=O)NCCCn2ccnc2)cc1	0	0
Cc1ccc(N2CCC(NC(=O)c3ccccc3C(F)(F)F)C2=O)cc1 (centres undefined)	0	0
Cn1ncc(N2CCCC(C(=O)NCCCN3CCCC3=O)C2)cc1=O (centres undefined)	100	0
Cc1ccc2c(c1)CCCN2CN1C(=O)c2cccc([N+](=O)[O-])c2C1=O	0	0
Cc1cc(O)c(C(c2cccnc2)c2c(O)cc(C)oc2=O)c(=O)o1	0	0
CCOc1ccccc1C(=O)Nc1cc(C)ccn1	0	0
SMILES	mHTT CaM bind	Pf apPOL inh
Cn1c(C(=O)NCCCN2CCCCC2)cc2c1CCN(Cc1cccc(F)c1)C2	83.2	0
O=c1[nH]c(/C=C/c2cccnc2)nc2ccccc12	100.3	0
CC(C)C[C@@H]1COc2cccc(N3CCN(Cc4ccccc4F)CC3)c2S(=O)(=O)N1	0	0
CC1Cc2ccccc2N1C(=O)CSC1=C(C#N)C(c2ccccc2F)CC(=O)N1 (centres undefined)	0	0
CCC(CC)C(=O)N(C)c1nnc(C23CC4CC(CC(C4)C2)C3)s1	0	0
COc1ccc(C2/C=C\CN(C(=O)C3CCCC3)CC(=O)N2Cc2ccc(F)cc2)cc1 (centres undefined)	63	0
N#Cc1c(-c2ccccc2)cc(-c2ccc(F)cc2)nc1F	0	-
Clc1ccc(Nc2nc(NCCCn3ccnc3)nc3nc[nH]c23)cc1	99	0
Cc1ccc(-c2csc3ncnc(Nc4ccc(N5CCOCC5)cc4)c23)cc1	60	0
CC(C)C(=O)NC(c1ccco1)c1cc([N+](=O)[O-])c2cccnc2c1O (centres undefined)	100	0
CCCN1C(=O)Cc2ccccc2C1C(=O)NCc1cc(F)ccc1F (centres undefined)	0	0
Cc1ccc(C)c(S(=O)(=O)N2CCCC(C)(C(=O)NCc3ccc(F)cc3)C2)c1 (centres undefined)	60.6	0
COCCN=C1Nc2ccccc2NC12CCCN(C(=O)c1cc(OC)cc(OC)c1)C2 (centres undefined)	0	0
Cn1c(SC2CCOC2=O)nc2ccccc2c1=O (centres undefined)	0	-
COc1ccc(CCNC(=O)CCC(=O)N2CC3CCCN3c3ccccc32)cc1OC (centres undefined)	0	0
CN(C)c1ccc(/C=C2\N=C(c3cc([N+](=O)[O-])ccc3Cl)OC2=O)cc1	0	0
COc1ccc(-c2n[nH]c(C)c2Oc2ccc(F)cc2)c(O)c1	0	0

Screening data (PubChem BioAssay)
